High-throughput results from PubChem.
Mtb FBA inh: Mtb FBA enzyme inhibitors, primary screen, biochemical, fluorescence, strain H37Rv. Fructose-bisphosphate aldolase (Mycobacterium tuberculosis (strain ATCC 25618 / H37Rv)), …. purified M. tuberculosis FBA, fluorescence read-out. inhibition, % at 1 µM. 360,000 compounds, 2.3% hits;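 also: 0% = vehicle and 100% = reference inhibitor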
Target sequence (P9WQA3 whole entry, looked up): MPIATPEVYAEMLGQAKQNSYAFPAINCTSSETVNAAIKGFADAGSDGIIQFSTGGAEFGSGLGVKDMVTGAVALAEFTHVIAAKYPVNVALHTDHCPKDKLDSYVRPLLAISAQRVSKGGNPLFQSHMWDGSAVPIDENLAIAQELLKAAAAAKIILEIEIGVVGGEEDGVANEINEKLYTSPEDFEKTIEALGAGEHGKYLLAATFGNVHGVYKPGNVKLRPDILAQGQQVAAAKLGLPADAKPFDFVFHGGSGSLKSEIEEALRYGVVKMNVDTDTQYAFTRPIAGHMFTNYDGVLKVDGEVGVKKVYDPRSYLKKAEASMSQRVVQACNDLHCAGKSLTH
UGM FP inh: M. tuberculosis UGM enzyme inhibitors, primary screen, biochemical, fluorescence polarization, single point. inhibition, % at 10 µM. purified UGM, fluorescence polarization probe displacement. UDP-galactopyranose mutase (Mycobacterium tuberculosis (strain ATCC 25618 / H37Rv)), …. AID 504406, 2011. 320,000 compounds, 0.06% hits; in the data active = inhibition above about 10%, passing the limit was not always enough
Vc quorum ag-1: inducers of Vibrio cholerae quorum light production without autoinducers, primary screen, BH1578 luxS cqsA deficient, single point; 350,000 compounds, 0.16% hits; V. cholerae BH1578 lux reporter, luminescence, 6 h; activation, % at 18.7 µM; in the data active = activation mostly above about 9.7%, no sharp cut-off
Rv3671c inh: Rv3671c serine protease inhibitors, primary screen, biochemical, fluorescence polarization, M. tuberculosis H37Rv | inhibition, % at 5.96 µM | 320,000 compounds, 0.048% hits | AID 2606, 2010; in the data active = inhibition above about 38%;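 also: extracellular domain of Rv3671c used as enzyme; 0% = enzyme with DMSO and 100% = no enzyme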
GDH-TPI counter-1: GDH-TPI coupling enzyme inhibitors, primary screen, artefact control for M. tuberculosis FBA inhibitor project, biochemical, absorbance, full deck; GDH-TPI coupled enzyme counterscreen, NADH absorbance; inhibition, % at 4.8 µM; 360,000 compounds, 1.2% hits; AID 588335, 2011; in the data active = inhibition above about 30%;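 also: 0% = DMSO wells and 100% = wells lacking the enzyme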
RecA intein inh: Mtb RecA intein splicing inhibitors, primary screen, biochemical, fluorescence, HTS | Protein RecA (Mycobacterium tuberculosis (strain ATCC 25618 / H37Rv)), P9WHJ3 | cell-free RecA intein splicing | inhibition, % (test concentration not listed) | 290,000 compounds, 0.75% hits | AID 2221, 2009; in the data active = inhibition above about 30%;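 also: 0% = vehicle wells and 100% = reference inhibitor control wells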
Vc quorum ag-2: V. cholerae lux activation without autoinducers – BH1578 luxS cqsA deficient, cherry-pick, plate reader, dose response. shares compounds with Vc quorum ag-1. V. cholerae BH1578 lux reporter, luminescence, 6 h. activation, % at 50 µM. 620 tested, under 10 active. AID 602243, 2012; call rule not given here
Mtb FBA inh conf: M. tuberculosis aldolase blockers, biochemical, fluorescence, strain H37Rv, confirmation | AID 651616, 2012 | purified M. tuberculosis FBA, fluorescence read-out | shares compounds with Mtb FBA inh | inhibition, % at 1 µM | 5,600 compounds, 78% hits;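 also: 0% = vehicle wells and 100% = reference inhibitor wells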
GDH-TPI counter-2: GDH-TPI coupling enzyme inhibitors, artefact control for M. tuberculosis FBA inhibitor project, biochemical, fluorescence, high throughput. shares compounds with Mtb FBA inh. GDH-TPI coupled enzyme counterscreen. 5,600 compounds, 81% hits. inhibition, % at 1 µM. AID 652141, 2013; in the data active = inhibition above about 10%
The depositor's hits bear a star; i = inactive; nt = not tested or not shown; + = active, no number. Compounds with a hit are over-represented: about 4.1% of the library has one in this group of screens. Rule as the data show it, unless noted: active = inhibition above about 27%; inactive = the rest.

SMILES | Mtb FBA inh | UGM FP inh | Vc quorum ag-1 | Rv3671c inh | GDH-TPI counter-1 | RecA intein inh | Vc quorum ag-2 | Mtb FBA inh conf | GDH-TPI counter-2
CCCS(=O)(=O)N1CCCC(C(=O)NCCCN(C)c2ccccc2)C1 (configuration not stated) | 0.6 | -1.7 | 16.7* | -0.4 | -6.0 | -0.1 | -0.2 | nt | nt
CCOC(=O)c1c(NC(=S)Nc2ccc(Cl)cc2)sc(C)c1C | 1.6 | nt | 12.5 | nt | -1.4 | -3.5 | 0.6 | nt | nt
CC1(C)Cc2c(c(-c3ccco3)[nH]c(=O)c2C#N)CO1 | 13.9 | 0.3 | 2.9 | 10.1 | 13.4 | -2.5 | nt | nt | nt
CCCCNc1c(-c2cccc(-c3ccc(OC)cc3)c2)nc2ccc(C)cn12 | 30.7* | 0.9 | i | 0.2 | 5.7 | 0.7 | nt | 6.6 | 2.3
CC(=O)Nc1ccc(C2CC(c3ccc(Cl)cc3)=NN2c2ccccc2)cc1 (configuration not stated) | 26.8 | -1.5 | -0.6 | 2.8 | -0.3 | -16.4 | nt | nt | nt
COc1cc2c(c(OC)c1OC)C(c1ccc(C)cc1)CC(=O)O2 (configuration not stated) | -1.1 | nt | 18.3 | nt | 7.3 | nt | 0.8 | nt | nt
COc1cc(C(=O)NNC(=O)CNC(=O)c2ccc(Br)o2)cc(OC)c1OC | 2.9 | 2.3 | i | 2.4 | 9.1 | 1.1 | nt | nt | nt
COc1cc(C)c(NC(=O)COc2ccc3c(c2)OCO3)cc1C | -1.2 | 0.0 | -3.3 | -3.3 | 8.4 | 1.5 | nt | nt | nt
CCOC(=O)CNc1c(-c2ccc(Cl)cc2)nc2cnccn12 | 68.3* | -1.2 | 25.0* | 4.0 | 19.7 | -147.0 | -0.1 | 55.7* | 50.0*
CC1C(=O)N(Cc2cn(CCC3OCCCO3)nn2)CCS(=O)(=O)N1Cc1ccc(-c2ccc(F)nc2)cc1 (configuration not stated) | 0.6 | nt | -0.7 | nt | 1.0 | nt | nt | nt | nt
CCCc1cc(=O)n2[nH]cc(-c3ccc(Cl)cc3)c2n1 | 54.3* | -4.2 | 41.2* | nt | 9.4 | 0.3 | 0.4 | -10.8 | -11.0
c1ccc(CCCc2nc(-c3cccnc3)no2)cc1 | 77.0* | 0.3 | i | 3.0 | -3.1 | 0.7 | nt | 51.6* | 36.8*
O=c1oc2ccc3ccccc3c2cc1-c1nc2ccccc2o1 | 46.5* | 1.7 | -5.3 | -5.9 | 7.9 | -137.3 | nt | 73.3* | 67.4*
COc1cccc(-c2nc(-c3ccc4c(c3)NC(=O)CO4)cs2)c1 | 0.2 | -3.2 | -2.0 | -2.3 | -5.5 | 6.0 | nt | nt | nt
CS(=O)(=O)Cc1cc(Sc2ccccc2)nc(-c2ccncc2)n1 | 33.9* | 1.3 | -0.2 | -6.4 | 1.9 | 2.0 | nt | 8.3 | -3.8
N#CCSc1ccccc1NC(=O)COC(=O)CCNC(=O)c1ccc([N+](=O)[O-])cc1 | 2.4 | nt | 9.3 | nt | 0.7 | nt | -0.1 | nt | nt
COCCNC(=O)CN1CCN(C(c2ccccc2)c2ccccc2)CC1 | -1.5 | -0.1 | 12.5 | 4.2 | -0.7 | -1.7 | 0.0 | nt | nt
COc1ccc2[nH]c(C)cc(=O)c2c1 | 12.8 | -1.0 | nt | 0.3 | 7.0 | -2.1 | nt | nt | nt
Cc1cccc(OCC(=O)N(C)CCc2ccccn2)c1 | -0.8 | -1.2 | 25.0* | 8.8 | 0.0 | 2.1 | 0.3 | nt | nt
Cc1ccc(NC(=O)CSc2ccc(-c3ccccn3)nn2)cc1F | -2.3 | 0.8 | -0.3 | 12.5 | -0.3 | -1.0 | nt | nt | nt
O=C(Cn1cnc([N+](=O)[O-])c1)Nc1ccccc1C(F)(F)F | 1.9 | -1.0 | -0.3 | -1.6 | 18.8 | nt | nt | nt | nt
Cc1ccc(C(=O)OCC(=O)NC2CCCC2)cc1C | 2.3 | -1.4 | + | 0.9 | 1.8 | -1.3 | i | nt | nt
